Shown are actives, neighbours in structure and some others; about 3.5% of the full set was active somewhere.
FBW7 activator = human FBW7 E3 ligase activation, primary screen | Q969H0 | hit rate 0.13% among 650,000 | normalized activity (activation), % at 26.1 µM | AlphaScreen FBW7–phospho-cyclin E peptide binding, activator screen; in the data active = normalized activity above about 1.9%;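 also: purified mutant Fbw7 with reduced substrate affinity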
GPR151 ag = activates the human receptor GPR151; Q8TDV0; PathHunter beta-arrestin GPR151 cells, luminescence; activation, % at 11.2 µM; hit rate 1% among 650,000; in the data active = activation above about 4.9%;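 also: 0% = median of compound wells and 100% = cells with positive control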
MITF inh = human MITF inhibition, primary screen; O75030; AlphaScreen MITF homodimerization, bead proximity signal; inhibition, % at 2.6 µM; hit rate 0.91% among 650,000; in the data active = inhibition above about 50%;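 also: 0% = vehicle wells with protein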
Target sequence (O75030 whole entry, looked up): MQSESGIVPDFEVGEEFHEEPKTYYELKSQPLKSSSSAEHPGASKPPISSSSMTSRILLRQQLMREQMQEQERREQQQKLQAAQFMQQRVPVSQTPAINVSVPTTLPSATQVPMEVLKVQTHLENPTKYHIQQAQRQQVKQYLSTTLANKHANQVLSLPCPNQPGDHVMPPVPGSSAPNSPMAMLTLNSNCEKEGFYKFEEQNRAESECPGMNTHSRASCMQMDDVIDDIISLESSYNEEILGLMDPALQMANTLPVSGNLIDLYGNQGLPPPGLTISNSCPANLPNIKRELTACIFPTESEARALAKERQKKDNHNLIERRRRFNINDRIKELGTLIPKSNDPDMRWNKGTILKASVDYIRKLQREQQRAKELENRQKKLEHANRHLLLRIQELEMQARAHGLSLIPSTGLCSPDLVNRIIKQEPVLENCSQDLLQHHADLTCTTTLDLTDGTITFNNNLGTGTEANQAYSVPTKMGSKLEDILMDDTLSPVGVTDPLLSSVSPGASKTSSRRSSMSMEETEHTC
TEAD-YAP inh = TEAD-YAP interaction inhibition | HEK-TIYL cells, TEAD-Gal4/YAP UAS-luciferase luminescence | inhibition, % at 9.12 µM | hit rate 1.4% among 640,000 | AID 1259422; in the data active = inhibition above about 32%;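 also: 0% = median of test compound wells and 100% = reference inhibitor wells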
An asterisk follows results filed as active.

SMILES	FBW7 activator	GPR151 ag	MITF inh	TEAD-YAP inh
CN(Cc1c(F)cccc1Cl)C(=O)CCl	-0.1	-1.7	-3.1	42.1*
CC(=O)N(C1=C(N2CCCC2)C(=O)c2ccccc2C1=O)c1ccc(Cl)c(Cl)c1	-0.1	-2.7	20.9	14.1
CSc1ccc(NC(=O)C2CC23CCN(Cc2coc4ccc(C)cc4c2=O)CC3)cc1 (stereo unspecified)	-0.1	0.8	3.5	-0.3
CC(=O)/C=C/n1c(=S)oc2ccccc21	0.0	-0.6	7.2	57.1*
COc1ccc(CCNc2nc(Nc3ccccn3)nc3c2ncn3C2CCCCC2)cc1	0.0	-1.1	3.5	16.5
Fc1cccc(-c2nc3cccnc3nc2-c2cccc(F)c2)c1	0.0	-0.5	1.6	13.2
CC(CNC(=O)c1ccccc1Br)c1ccccc1 (stereo unspecified)	-0.3	-0.5	-1.7	-59.8
Cc1ccccc1NS(=O)(=O)c1ccc2ccccc2c1	0.1	0.0	11.9	2.8
CC(C)(C)C(=O)NC(=S)N1CCOCC1	0.0	0.8	-7.9	-2.9
O=C(COc1ccc(Cl)cc1[N+](=O)[O-])Nc1ccccc1	-0.2	-1.4	-5.8	33.7*
CC(=O)NCC1CCC2(CCN(Cc3ccc4c(c3)CCCN4C)CC2)O1 (stereo unspecified)	0.2	0.5	7.0	54.6*
c1ccc(-c2nc3cnccn3c2NCc2ccc3c(c2)OCO3)cc1	0.0	1.4	-1.9	-2.0
Oc1c(CN2CCCCCC2)cc(Cl)c2cccnc12	-1.1	-1.2	45.8	50.5*
CCCC(=O)N1CCCC(c2nc(-c3cccc(OC)c3)no2)C1 (stereo unspecified)	0.1	-1.3	-0.4	-8.1
Cc1ccc2c(c1)-c1c(cnn1CC(=O)Nc1ccc3c(C)cc(=O)oc3c1)CO2	1.2	-0.7	13.3	49.5*
CCC1=Nc2cc(C(=O)NCC(OC)OC)ccc2Sc2ccc(C)cc21	-0.1	0.0	-4.3	60.4*
CCOc1cc(CN2CCN(Cc3cccc(C)c3)CC2)ccc1OC	-0.2	-0.6	13.6	5.2
CCn1cc(CN(C)C(=S)Nc2ccc([N+](=O)[O-])cc2)c(C)n1	-0.2	-1.0	-6.8	-5.4
CN1CCN(c2ncn(-c3ccc(Nc4nccc(-c5cc(F)cc(N6CCOCC6)c5)n4)cc3)n2)CC1	0.0	-1.1	-15.6	56.4*
CNc1nc(-c2ccc3c(c2)CCN3C(C)=O)c(C)s1	0.8	1.0	21.7	-46.6
C/C(=N/O)c1ccc2c(c1)C1c3ccccc3C2c2ccccc21	-0.1	-0.7	7.4	-2.7
COc1ccc(/C=C/c2ccc3ccccc3[n+]2[O-])cc1	0.0	-3.4	3.3	71.9*
O=C(Cn1c(=O)oc2ccccc21)Nc1ccnc2ccccc12	0.0	0.8	6.2	32.0*
CC(C)(c1ccccc1)c1ccc(OCC(=O)NC2CCCC2)cc1	1.9*	0.5	11.8	-4.3
Cc1cccc(-n2ncc3c(Nc4c(C)cc(C)cc4C)ncnc32)c1	0.0	1.1	7.1	57.2*
SMILES	FBW7 activator	GPR151 ag	MITF inh	TEAD-YAP inh
Cc1nc2c(C(=O)N3CCCC3)c[nH]n2c(=O)c1Cc1ccc(Cl)cc1	1.9*	-0.3	14.8	8.1
CCOC(=O)N1CCN(c2cc(Nc3ccc(OC)cc3)c3c4c(onc24)-c2ccccc2C3=O)CC1	-0.4	-0.3	-5.8	-0.1
CCCC(=O)NC(c1cccs1)c1ccc2cccnc2c1O (stereo unspecified)	-1.0	0.5	45.7	86.3*
CN(C)CCCNP1(=O)C=C(c2ccccc2)SC(c2ccccc2)=C1	-0.1	0.8	-2.0	-6.0
CCOc1ccc(N(C(C)=O)C2=C(N3CCN(C)CC3)C(=O)c3ccccc3C2=O)cc1	-0.2	-3.7	9.2	90.1*
CN(CC1CCCCO1)C(=O)c1cc(CCc2ccccc2)no1 (stereo unspecified)	-0.3	-0.4	-15.9	-52.8
O=C(NCCOc1ccccc1)c1cncc(Nc2ncccn2)c1	0.2	-0.2	-6.3	-3.2
CCOc1ccc(NC(=O)CN2C(=O)/C(=C3\SC(N4CCOCC4)=NC3=O)c3ccccc32)cc1	8.4*	-0.6	18.6	0.1
COc1ccc(Cc2noc(-c3ccc(C)c([N+](=O)[O-])c3)n2)cc1	-0.1	0.5	6.2	-2.4
Clc1cccc(-c2cnc3ccc(NCCc4ccccn4)nn23)c1	-0.4	0.8	-10.0	48.5*
O=c1[nH]c2c([N+](=O)[O-])cccc2c2ccccc12	0.2	0.8	8.3	13.4
CC(C)N(CCNC(=O)c1cccc(-c2ccccc2)n1)C(C)C	0.1	-1.4	15.3	3.0
COc1ccnc(N2CCC(Oc3ccc(-c4ccc(N(C)C)nc4)cc3)CC2)n1	-0.4	0.8	-0.4	60.7*
Cc1c(Cl)cccc1S(=O)(=O)N1CCC(Cn2c(C)nc3ccccc32)CC1	0.1	0.6	6.4	36.1*
CC1C/C(=C/c2ccncc2)C(=O)/C(=C/c2ccncc2)C1 (stereo unspecified)	0.2	0.6	-3.4	93.9*
COc1ccc(CCNCc2ccc(N3CCOCC3)cc2)cc1	0.1	2.7	53.2*	1.7
CCCCNCC(=O)Nc1ccc(N2CCCCCC2)cc1	-0.1	-0.9	-5.0	0.9
Fc1cccc(-c2cnc3ccc(NCCc4cccnc4)nn23)c1	-0.2	1.7	20.0	65.1*
COC(=O)c1ccc(Cl)c(NC(=O)CCc2ccccc2)c1	0.5	-0.9	12.0	4.5
O=C1C(=C2SCCS2)CC/C1=C\c1ccco1	-0.7	3.0	91.5*	18.5
CCOc1cc(N2CCOCC2)c(OCC)cc1NC(=O)CN1CCCC1	-0.6	0.1	83.2*	-2.9
CC1=C(C#N)C(=O)N(C)C(=O)/C1=C/c1ccc(-c2ccccc2C(=O)O)o1	-0.3	-0.5	20.0	2.9
COc1ccc(/C(N)=N/OC(=O)c2ccc(C)cc2Cl)cc1	0.3	0.4	3.3	-14.6
Cc1ccc(NC(=O)Cc2cccs2)c(Br)c1	0.2	-0.4	17.2	-15.5
CC(C)S(=O)(=O)C1=NSC2=NC(=O)/C(=C\c3ccc([N+](=O)[O-])o3)C(=N)N21	-0.4	-2.2	53.2*	5.0
SMILES	FBW7 activator	GPR151 ag	MITF inh	TEAD-YAP inh
O=C(/C=C/Nc1ccc(Br)cc1)c1cccs1	-0.1	-1.9	-4.0	41.2*
COc1ccc(-c2noc(CN(C(=O)COc3ccc(C)c(C)c3)C(C)C)n2)cc1	-0.3	0.1	-3.4	-1.9
COc1ccc(-c2cc(C(F)(F)F)n3nc(C(=O)NC(C)(C)C)cc3n2)cc1OC	1.9*	-0.5	-5.7	-7.2
O=C(COc1ccc(F)cc1)Nc1ccc2c(c1)C(=O)NCCO2	0.0	0.6	8.5	41.5*
c1cncc(CCNc2ccc3ncc(-c4ccc5ccccc5c4)n3n2)c1	-0.3	0.7	10.5	2.6
COC(=O)c1ccc2nc(Nc3nc4c(OC)cccc4s3)sc2c1	0.8	-1.9	6.5	73.3*
COc1ccccc1-c1ccnc(Nc2ccc(S(N)(=O)=O)cc2)n1	0.8	1.0	67.6*	34.4*
Cc1ccc(Cc2c(C)nc3c(C(=O)NCc4cccnc4)cnn3c2C)cc1	0.0	1.4	1.9	49.0*

Assay outcomes as filed in PubChem.
